# Laboratory results taken from ChEMBL document CHEMBL1157539, “Thousands of chemical starting points for antimalarial lead identification” (Nature, 2010).
# Key:
# Assay type in all cases: functional
# Plasmodium falciparum [1] = test: GSK_TCMDC: Inhibition of Plasmodium falciparum 3D7 in whole red blood cells, using parasite LDH activity as an index of growth. Test compounds present at 2uM
# Plasmodium falciparum [2] = test: GSK_TCMDC: Inhibition of Plasmodium falciparum Dd2 in whole red blood cells, using parasite LDH activity as an index of growth. Test compounds present at 2uM
# HepG2 = test: GSK_TCMDC: Percent inhibition of human HepG2 cell line. Test compounds present at 10uM.
SMILES,Inhibition (Plasmodium falciparum [1]) [%],Inhibition (Plasmodium falciparum [2]) [%],Inhibition (HepG2) [%]
CCc1cn2c3c(cc(C(=O)N[C@@H](Cc4ccccc4)[C@H](O)CNC(C)C)cc13)N(C)S(=O)(=O)C2.O=CO,98,98,16
CC(=O)Nc1ccc(CN(Cc2ccc(C)cc2)Cc2cccc(Oc3ccccc3)c2)cc1,84,87,34
COc1ccc2nc(N)nc(C)c2c1,90,1,5
CN1CCC(c2ccc(NC(=O)c3ccc(-c4cccc(C(F)(F)F)c4)o3)cc2)CC1,86,23,23
Fc1cc(Cl)ccc1Nc1ccnc2cc(-c3ccc(CN4CCCCC4)o3)ccc12,100,99,16
Cc1cccc2nc(-c3cccc(-c4ccc(NC(=O)CN5CCN(C)CC5)cc4)c3)[nH]c12,100,99,45
COc1cccc(C(=O)NC(C=Cc2ccccc2)c2cc(Cl)c3cccnc3c2O)c1 (stereo not given),95,58,27
CN1CCN(c2cc3c(cc2Cl)CCN3C(=O)Cc2ccc(NC(=O)Nc3cccc4ccccc34)cc2)CC1,92,18,12
N#Cc1cccc(Nc2nccc(NCC(O)c3ccccc3C(F)(F)F)n2)c1 (stereo not given),98,39,36
COc1cc(C(=O)N2CCOC(CCN3CCC[C@H]3C(=O)Nc3ccccc3)(c3ccc(Cl)c(Cl)c3)C2)cc(OC)c1OC (stereo not given in full),98,88,3
FC(F)(F)c1ccc(Nc2nnnc3ccccc23)cc1,90,82,3
O=C(NC1CCN(Cc2ccccc2)CC1)c1ccc(-c2nc3cc4ccccc4cc3[nH]2)s1,99,25,13
Cc1cccc2nc(-c3ccc(-c4cccc(CNCC5CCCO5)c4)s3)[nH]c12.O=C(O)C(F)(F)F (stereo not given),93,11,26
COc1cc(C(C)C)nc2ccc(NC(=O)c3ccc(C(=O)Nc4ccc5nc(C(C)C)cc(OC)c5c4)cc3)cc12,95,72,39
Cc1cccc2nc(C(=O)Nc3nc(CN4CCC(C)CC4)cs3)cn12,94,80,0
CC1CN(Cc2cccc(C#N)c2)CCN1c1ccc(NC(=O)c2cccs2)cc1.O=C(O)C(F)(F)F (stereo not given),94,93,4
Br.Oc1ccccc1CCNCC1CCc2ccccc2C1 (stereo not given),98,98,37
CC[C@H]1CN(Cc2ccccc2Br)CC[C@H]1CCCc1ccnc2ccc(O)cc12,86,2,12
COc1ccc(Cc2c(C)nc3nc(N)nc(N)c3c2C)cc1OC.Cl,93,0,66
Nc1nccc2ccc(Oc3ccncc3)cc12,91,81,0
O=C(/C=C/c1ccc(Cl)c(Cl)c1)NCCCCCN1CCC(CCNC(=O)c2snnc2-c2ccccc2)CC1,89,1,54
CSC1=NC(=Nc2c(C)cccc2C)C2(CCCCC2)N1c1ccccc1Cl,95,57,22
COc1ccc(C2CCN(CCN3CCC(NC(=O)c4ccc(-c5cccc(C(F)(F)F)c5C(F)(F)F)cc4)CC3)CC2)c(OC)c1,100,61,35
O=C(NC1CCN(Cc2cccc(C(F)(F)F)c2)CC1)c1ccc(-c2cccc(C(F)(F)F)c2)s1.O=C(O)C(F)(F)F,94,54,36
COC(=O)c1cccc(CNCc2cccc(-c3csc(-c4nc5ccccc5[nH]4)c3)c2)c1.O=C(O)C(F)(F)F,100,44,0
O=C(CCc1c[nH]cn1)Nc1cccc(-c2cccc(-c3nc4cc(C(F)(F)F)ccc4[nH]3)c2)c1,100,99,17
O=C(Nc1ccc(N2CCN(C(=O)/C=C/c3ccccc3)CC2)c(Cl)c1)c1ccc([N+](=O)[O-])o1,97,90,98
CC1CCCN(S(=O)(=O)c2cc(Br)cc3c2N(C(=O)C2CC2)CC3)C1 (stereo not given),83,70,0
CC(C)OC(=O)c1ccccc1S(N)(=O)=O,97,0,0
O=C(c1cccc(-c2cccc(-c3nc4ccccc4[nH]3)c2)c1)N1CCCCC1CN1CCC(O)C1 (stereo not given),100,56,66
